Where “and” joins values, the source holds several entries; their conditions need not be identical. Equal values may be shown once. Out of some 5,500 compounds screened, about 2,000 (36%) were called active. Inconclusive results (about 18%) are left out. Cut-off read from the data, not from the text of the source: active = normalized growth mostly below about 0.91 (no sharp cut-off); inconclusive = no clear call, values can overlap the other calls; inactive = mostly above about 0.92. Some of the results follow.
Test: chemical genetic growth profiling, strain panel (AID 1159580);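 note: tested at 20 µM; growth read once vehicle control cultures reached saturation at 30 °C; 1 = growth at the plate median or of vehicle wells; lower values mean less growth of the strain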
Details: S. cerevisiae deletion strains, growth OD

Measured: normalized growth

CC(C(=O)O)c1ccc(-c2ccccc2)c(F)c1 (stereo unspecified)
1 (inactive) and 0.73 (active): locus YJL095W, strain BCK1, stronger effect = lower value
active: locus YDL185W, strain tfp1, stronger effect = lower value 0.869 | locus YDR101C, strain arx1, stronger effect = lower value 0.917 | locus YDR137W, strain rgp1, stronger effect = lower value 0.821 | locus YGL078C, strain dbp3, stronger effect = lower value 0.913 | locus YHR079C, strain IRE1, stronger effect = lower value 0.774 | locus YIL125W, strain kgd1, stronger effect = lower value 0.868
inactive: locus YAL013W, strain DEP1, stronger effect = lower value 0.952 | locus YAL021C, strain ccr4, stronger effect = lower value 0.978 | locus YAL026C, strain drs2, stronger effect = lower value 0.949 | locus YAL030W, strain snc1, stronger effect = lower value 0.99 | locus YBL061C, strain skt5, stronger effect = lower value 1 | locus YBR009C, strain hhf1, stronger effect = lower value 0.984 | locus YBR021W, strain FUR4, stronger effect = lower value 0.936 | locus YBR023C, strain chs3, stronger effect = lower value 1.02 | locus YBR171W, strain sec66, stronger effect = lower value 0.968 | locus YBR229C, strain ROT2, stronger effect = lower value 0.993 | locus YBR231C, strain swc5, stronger effect = lower value 0.974 | locus YBR279W, strain paf1, stronger effect = lower value 1.01 | locus YCL011C, strain gbp2, stronger effect = lower value 1 | locus YCL016C, strain dcc1, stronger effect = lower value 1.02 | locus YCL029C, strain bik1, stronger effect = lower value 0.944 | locus YCL061C, strain MRC1, stronger effect = lower value 0.99 | locus YCL069W, strain vba3, stronger effect = lower value 0.99 | locus YCR088W, strain abp1, stronger effect = lower value 0.978 | locus YDL005C, strain med2, stronger effect = lower value 0.965 | locus YDL035C, strain GPR1, stronger effect = lower value 0.958 | locus YDL040C, strain nat1, stronger effect = lower value 0.995 | locus YDL074C, strain BRE1, stronger effect = lower value 0.959 | locus YDL101C, strain DUN1, stronger effect = lower value 1.01 | locus YDL192W, strain arf1, stronger effect = lower value 0.974 | locus YDR001C, strain nth1, stronger effect = lower value 0.977 | locus YDR069C, strain doa4, stronger effect = lower value 1.02 | locus YDR159W, strain sac3, stronger effect = lower value 0.913 | locus YDR162C, strain NBP2, stronger effect = lower value 0.936 | locus YDR195W, strain ref2 0.985 | locus YDR297W, strain sur2, stronger effect = lower value 0.992 | locus YDR318W, strain mcm21, stronger effect = lower value 0.979 | locus YDR334W, strain swr1, stronger effect = lower value 0.972 | locus YDR335W, strain msn5, stronger effect = lower value 1.01 | locus YDR388W, stronger effect = lower value 0.963 | locus YDR392W, strain spt3, stronger effect = lower value 0.748 | locus YDR502C, strain sam2, stronger effect = lower value 0.968 | locus YEL003W, strain gim4, stronger effect = lower value 0.967 | locus YEL037C, strain rad23, stronger effect = lower value 0.983 | locus YEL061C, strain CIN8 (second series), stronger effect = lower value 0.979 | locus YEL061C, strain CIN8, stronger effect = lower value 0.963 | locus YER015W, strain faa2, stronger effect = lower value 1 | locus YER016W, strain bim1, stronger effect = lower value 0.971 | locus YER110C, stronger effect = lower value 0.974 | locus YER111C, strain swi4, stronger effect = lower value 0.977 | locus YER155C, strain BEM2 (second series), stronger effect = lower value 0.979 | locus YER155C, strain BEM2, stronger effect = lower value 0.93 | locus YER167W, strain BCK2, stronger effect = lower value 0.974 | locus YFR010W, strain ubp6, stronger effect = lower value 0.997 | locus YGL086W, strain mad1, stronger effect = lower value 0.974 | locus YGL167C, strain pmr1, stronger effect = lower value 0.983 | locus YGL173C, strain kem1, stronger effect = lower value 0.968 | locus YGL227W, strain vid30, stronger effect = lower value 0.991 | locus YGL240W, strain doc1, stronger effect = lower value 0.953 | locus YGL248W, strain PDE1, stronger effect = lower value 1 | locus YGL253W, strain hxk2, stronger effect = lower value 0.98 | locus YGR135W, strain pre9, stronger effect = lower value 1.04 | locus YGR252W, strain gcn5, stronger effect = lower value 1.04 | locus YHR013C, strain ard1, stronger effect = lower value 1.05 | locus YHR027C, strain rpn1, stronger effect = lower value 0.994 | locus YHR079C, strain IRE1 (second series), stronger effect = lower value 0.959 | locus YHR094C, strain hxt1, stronger effect = lower value 0.951 | locus YHR129C, strain ARP1, stronger effect = lower value 0.99 | locus YHR142W, strain chs7, stronger effect = lower value 1.01 | locus YHR200W, strain rpn10, stronger effect = lower value 0.978 | locus YIL066C, strain RNR3, stronger effect = lower value 0.981 | locus YIL073C, strain SPO22, stronger effect = lower value 1.01 | locus YIR030C, strain dcg1, stronger effect = lower value 0.963 | locus YJL092W, strain hpr5, stronger effect = lower value 0.99 | locus YJL095W, strain BCK1 (second series), stronger effect = lower value 0.988 | locus YJL115W, strain asf1, stronger effect = lower value 0.982 | locus YJL129C, strain trk1, stronger effect = lower value 0.933 | locus YJL134W, strain LCB3, stronger effect = lower value 0.975 | locus YJL154C, strain vps35, stronger effect = lower value 0.984 | locus YJL164C, strain tpk1, stronger effect = lower value 0.992 | locus YJL166W, strain qcr8, stronger effect = lower value 1.01 | locus YJL168C, strain set2, stronger effect = lower value 0.959 | locus YJL187C, strain SWE1 (second series), stronger effect = lower value 0.989 | locus YJL187C, strain SWE1, stronger effect = lower value 0.985
0.944 (inactive) and 0.704 (active): locus YHR030C, strain SLT2, stronger effect = lower value

— PubChem BioAssay AID1159580 (chemical genetic matrix, 2015)
